Data: PMC7862700, “An all-to-all approach to the identification of sequence-specific readers for epigenetic DNA modifications on cytosine”

Assays:
Assay in all cases: DAPPL (digital affinity profiling via proximity ligation, sequencing); 10 mM Tris-HCl pH 7.5, 50 mM NaCl, 1 mM DTT, 4% glycerol, room temperature, 30 min; GST-TFs on glutathione beads, 16-mer random dsDNA library, 0.1% formaldehyde crosslink after washing; high values mean tight binding
Conditions in all cases: protein: recombinant; tags: N-terminal GST; dsDNA, one strand shown
ERF = target: T1, ERF (Homo sapiens, UniProt P50548 1-548)
T1 sequence: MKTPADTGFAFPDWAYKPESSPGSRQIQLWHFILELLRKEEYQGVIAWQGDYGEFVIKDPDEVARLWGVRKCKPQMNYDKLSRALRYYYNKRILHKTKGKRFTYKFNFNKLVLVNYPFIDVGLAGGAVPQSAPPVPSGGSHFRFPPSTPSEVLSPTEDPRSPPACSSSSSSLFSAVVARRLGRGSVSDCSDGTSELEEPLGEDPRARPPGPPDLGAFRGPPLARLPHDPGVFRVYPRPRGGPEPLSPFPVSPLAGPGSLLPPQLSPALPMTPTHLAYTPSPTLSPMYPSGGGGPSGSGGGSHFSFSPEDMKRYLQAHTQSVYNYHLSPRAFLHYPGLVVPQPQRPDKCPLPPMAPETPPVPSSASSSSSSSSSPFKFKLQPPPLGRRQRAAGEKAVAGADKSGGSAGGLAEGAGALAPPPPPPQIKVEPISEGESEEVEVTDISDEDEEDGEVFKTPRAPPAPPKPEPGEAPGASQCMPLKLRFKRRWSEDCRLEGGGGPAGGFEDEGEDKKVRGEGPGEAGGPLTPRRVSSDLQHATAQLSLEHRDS
How it was run: (§1)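 The binding signal reported is, for every hexamer, its read frequency for a factor over its read frequency for the tag-only sample. Reads came from pools of yeast-expressed, GST-fused human transcription factors on glutathione beads, barcoded with DNA and mixed with that sample, which were incubated with 200 nmole of a random double-stranded 16-mer DNA library in Tris/NaCl/DTT/glycerol buffer at room temperature for 30 min. After washing, the pools were crosslinked with 0.1% formaldehyde, proximity-ligated with BsaI/T4 ligase for 1 h at 37 °C, PCR-amplified and sequenced on an Illumina NextSeq500.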

ETV3L = target: T2, ETV3L (Homo sapiens, UniProt Q6ZN32 1-361)
T2 sequence: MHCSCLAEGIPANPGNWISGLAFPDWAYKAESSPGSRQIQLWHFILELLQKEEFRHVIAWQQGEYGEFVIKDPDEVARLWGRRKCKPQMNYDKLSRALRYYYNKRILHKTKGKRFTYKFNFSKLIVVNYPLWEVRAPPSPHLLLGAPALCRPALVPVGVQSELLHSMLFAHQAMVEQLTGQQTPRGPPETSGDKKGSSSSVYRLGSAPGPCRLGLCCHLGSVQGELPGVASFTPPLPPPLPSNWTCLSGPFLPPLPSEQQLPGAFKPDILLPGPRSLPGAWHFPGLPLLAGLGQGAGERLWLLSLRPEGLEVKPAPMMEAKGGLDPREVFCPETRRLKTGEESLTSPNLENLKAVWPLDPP
How it was run: as §1

ETS2 = target: T3, ETS2 (Homo sapiens, UniProt P15036 1-469)
T3 sequence: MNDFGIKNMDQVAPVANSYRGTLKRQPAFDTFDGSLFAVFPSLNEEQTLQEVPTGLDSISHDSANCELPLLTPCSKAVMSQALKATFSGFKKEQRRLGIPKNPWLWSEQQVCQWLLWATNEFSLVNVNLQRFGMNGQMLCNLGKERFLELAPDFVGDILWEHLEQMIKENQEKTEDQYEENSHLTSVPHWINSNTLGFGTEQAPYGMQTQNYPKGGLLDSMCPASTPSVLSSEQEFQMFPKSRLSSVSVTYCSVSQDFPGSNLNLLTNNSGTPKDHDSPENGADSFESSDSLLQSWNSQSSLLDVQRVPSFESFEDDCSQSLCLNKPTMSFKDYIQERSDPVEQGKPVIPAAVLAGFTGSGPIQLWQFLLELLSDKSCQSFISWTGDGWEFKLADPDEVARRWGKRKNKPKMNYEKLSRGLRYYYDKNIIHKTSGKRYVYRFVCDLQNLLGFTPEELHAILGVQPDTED
How it was run: as §1

SPDEF = target: T4, SPDEF (Homo sapiens, UniProt O95238 1-335)
T4 sequence: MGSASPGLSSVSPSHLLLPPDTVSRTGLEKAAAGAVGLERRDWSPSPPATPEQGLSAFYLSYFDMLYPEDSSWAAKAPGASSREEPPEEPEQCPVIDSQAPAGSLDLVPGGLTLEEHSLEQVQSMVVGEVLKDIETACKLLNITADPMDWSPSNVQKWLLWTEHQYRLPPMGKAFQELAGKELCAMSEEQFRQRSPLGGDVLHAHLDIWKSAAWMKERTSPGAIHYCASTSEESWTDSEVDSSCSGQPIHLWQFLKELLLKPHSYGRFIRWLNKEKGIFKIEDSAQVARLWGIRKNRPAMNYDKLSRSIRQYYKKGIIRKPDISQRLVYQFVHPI
How it was run: as §1

ETV7 = target: T5, ETV7 (Homo sapiens, UniProt Q9Y603 1-341)
T5 sequence: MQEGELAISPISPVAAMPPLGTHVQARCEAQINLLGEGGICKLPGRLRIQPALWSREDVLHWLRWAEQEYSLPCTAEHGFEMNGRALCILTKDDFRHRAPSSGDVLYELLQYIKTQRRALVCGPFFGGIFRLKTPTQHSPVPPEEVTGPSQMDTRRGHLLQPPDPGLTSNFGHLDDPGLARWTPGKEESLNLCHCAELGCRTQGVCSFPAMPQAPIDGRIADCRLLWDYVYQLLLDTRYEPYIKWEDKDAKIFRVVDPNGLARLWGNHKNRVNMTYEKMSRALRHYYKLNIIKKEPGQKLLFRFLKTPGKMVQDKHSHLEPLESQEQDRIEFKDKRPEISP
How it was run: as §1

ELF5 = target: T6, ELF5 (Homo sapiens, UniProt Q9UKW6-2 1-255)
T6 sequence: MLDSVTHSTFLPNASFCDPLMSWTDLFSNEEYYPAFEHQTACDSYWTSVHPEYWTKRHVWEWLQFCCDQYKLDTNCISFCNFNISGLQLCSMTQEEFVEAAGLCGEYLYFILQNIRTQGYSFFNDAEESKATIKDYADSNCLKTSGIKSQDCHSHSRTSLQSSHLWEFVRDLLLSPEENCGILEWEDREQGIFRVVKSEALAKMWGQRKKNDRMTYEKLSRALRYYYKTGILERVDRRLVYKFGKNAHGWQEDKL
How it was run: as §1

ETV3 = target: T7, ETV3 (Homo sapiens, UniProt P41162-2 1-143)
T7 sequence: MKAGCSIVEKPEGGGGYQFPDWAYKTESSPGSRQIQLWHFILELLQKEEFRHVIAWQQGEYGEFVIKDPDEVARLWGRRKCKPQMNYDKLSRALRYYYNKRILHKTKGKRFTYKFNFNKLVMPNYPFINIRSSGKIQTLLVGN
How it was run: as §1

ETV6 = ETV6 (Homo sapiens, UniProt P41212 1-452)
Sequence of ETV6 (P41212 whole entry): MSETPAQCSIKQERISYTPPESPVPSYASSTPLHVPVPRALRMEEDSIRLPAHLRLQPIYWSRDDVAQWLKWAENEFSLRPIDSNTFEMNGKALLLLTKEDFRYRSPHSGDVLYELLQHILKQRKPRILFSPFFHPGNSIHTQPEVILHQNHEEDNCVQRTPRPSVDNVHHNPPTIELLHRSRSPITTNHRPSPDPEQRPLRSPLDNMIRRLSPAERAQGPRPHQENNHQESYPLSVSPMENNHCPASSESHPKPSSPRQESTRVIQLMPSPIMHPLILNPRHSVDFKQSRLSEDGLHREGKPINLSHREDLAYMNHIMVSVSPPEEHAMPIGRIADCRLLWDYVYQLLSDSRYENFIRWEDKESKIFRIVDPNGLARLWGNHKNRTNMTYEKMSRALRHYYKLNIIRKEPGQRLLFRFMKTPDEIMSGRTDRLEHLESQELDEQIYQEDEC
How it was run: as §1

Sequence	binding signal (ERF)	binding signal (ETV3L)	binding signal (ETS2)	binding signal (SPDEF)	binding signal (ETV7)	binding signal (ELF5)	binding signal (ETV3)	binding signal (ETV6)
TTCAAA	1.26 fold enrichment (6-mer frequency, TF over GST control)	1.27 fold enrichment (6-mer frequency, TF over GST control)	1.25 fold enrichment (6-mer frequency, TF over GST control)	1.23 fold enrichment (6-mer frequency, TF over GST control)	1.19 fold enrichment (6-mer frequency, TF over GST control)	1.21 fold enrichment (6-mer frequency, TF over GST control)	1.23 fold enrichment (6-mer frequency, TF over GST control)	1.27 fold enrichment (6-mer frequency, TF over GST control)
TCATCC	1.2 fold enrichment (6-mer frequency, TF over GST control)	1.42 fold enrichment (6-mer frequency, TF over GST control)	1.35 fold enrichment (6-mer frequency, TF over GST control)	1.85 fold enrichment (6-mer frequency, TF over GST control)	1.24 fold enrichment (6-mer frequency, TF over GST control)	1.6 fold enrichment (6-mer frequency, TF over GST control)	1.55 fold enrichment (6-mer frequency, TF over GST control)	1.38 fold enrichment (6-mer frequency, TF over GST control)
TAAGAT	1.3 fold enrichment (6-mer frequency, TF over GST control)	1.12 fold enrichment (6-mer frequency, TF over GST control)	1.19 fold enrichment (6-mer frequency, TF over GST control)	1.31 fold enrichment (6-mer frequency, TF over GST control)	1.19 fold enrichment (6-mer frequency, TF over GST control)	1.11 fold enrichment (6-mer frequency, TF over GST control)	1.2 fold enrichment (6-mer frequency, TF over GST control)	1.28 fold enrichment (6-mer frequency, TF over GST control)
CTGCCT	1.23 fold enrichment (6-mer frequency, TF over GST control)	1.26 fold enrichment (6-mer frequency, TF over GST control)	1.16 fold enrichment (6-mer frequency, TF over GST control)	1.31 fold enrichment (6-mer frequency, TF over GST control)	1.36 fold enrichment (6-mer frequency, TF over GST control)	1.29 fold enrichment (6-mer frequency, TF over GST control)	1.23 fold enrichment (6-mer frequency, TF over GST control)	1.31 fold enrichment (6-mer frequency, TF over GST control)
ACATCC	2.41 fold enrichment (6-mer frequency, TF over GST control)	2.46 fold enrichment (6-mer frequency, TF over GST control)	2.68 fold enrichment (6-mer frequency, TF over GST control)	5.32 fold enrichment (6-mer frequency, TF over GST control)	2.28 fold enrichment (6-mer frequency, TF over GST control)	3.25 fold enrichment (6-mer frequency, TF over GST control)	2.88 fold enrichment (6-mer frequency, TF over GST control)	2.49 fold enrichment (6-mer frequency, TF over GST control)
TACGCT	1.4 fold enrichment (6-mer frequency, TF over GST control)	1.27 fold enrichment (6-mer frequency, TF over GST control)	1.22 fold enrichment (6-mer frequency, TF over GST control)	1.32 fold enrichment (6-mer frequency, TF over GST control)	1.31 fold enrichment (6-mer frequency, TF over GST control)	1.24 fold enrichment (6-mer frequency, TF over GST control)	1.42 fold enrichment (6-mer frequency, TF over GST control)	1.28 fold enrichment (6-mer frequency, TF over GST control)
